The record followed here is PubChem BioAssay (NCI).

About 83,000 compounds went through this panel and 20% of them were active in at least one assay; those are over-represented in the sample as a whole.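 96-well plates, one dose, 48 hours. Percent growth reported; active if below 10.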 A number with no mark means an inactive call. Calls of active or inactive are those of the source.

This test deals with HCC-2998 colon. The experiment in a line: NCI-60 one-dose screen, 48 h (100 = growth as untreated, 0 = no growth, -100 = all killed). As to conditions: 10 µM unless noted. As to the method:
Growth inhibition of the HCC-2998 human tumor cell line is measured as a screen for anti-cancer activity. Cells are grown in 96 well plates and exposed to the test compound for 48 hours. Compounds are tested at a single concentration, which is 10^-5 M for most compounds. The reported endpoint is percent growth (GI% or GIPRCNT), where numbers from 0 - 100% represent growth inhibition, and numbers from -100% - 0 represent cell death. For example, a value of 40 represents 60% growth inhibition. A value of 0 means no net growth occurred over the course of the experiment. A value of -40 indicates 40% of cells at the beginning of the experiment died by the end of the experiment. A value of -100 means all cells are dead at the end of the experiment.
NCI-60 Human Tumor Cell Lines Screen was performed using the standard one-dose NCI protocol, which is described in more detail at https://dtp.cancer.gov/discovery_development/nci-60/default.htm.
Compounds with GIPRCNT values below 10 were considered active. Activity score was based on GIPRCNT using the following formula: […]
Score is 0 for GIPRCNT values of 100 or above, 50 for GIPRCNT values of 0, and 100 for GIPRCNT values of -100.
For `C=C(C)[C@@H]1CC[C@]2(COC(=O)c3cccnc3)CC[C@]3(C)[C@H](CC[C@@H]4[C@@]5(C)CCCN(C(=O)c6cccnc6)C(C)(C)[C@@H]5CC[C@]43C)[C@@H]12`, the growth was 50.1%. Next, `C#CCOC(=O)C(N)CSSCC(N)C(=O)O` (stereo not given): 101%; `Cn1cc(-c2ccc3occ(-c4cccc(-c5ccncc5)c4)c3n2)cn1`: 45%; `Cc1ccc(Nc2oc(-c3ccccc3)nc2[P+](c2ccccc2)(c2ccccc2)c2ccccc2)cc1`: -89.4% (active). As for `CN1CCN(Cc2ccc(NC(=O)c3cncc(C#Cc4cnc(N)c5ncccc45)c3)cc2Cl)CC1`, the figure is 106%; as for `O=C(OCC(O)(CO)C(=O)NC12CC3CC(CC(C3)C1)C2)c1ccc(Cl)cc1` (stereo not given), 106%; as for `O=C(O)CCCN1C(=O)CSC1=S`, 104%. Next, `O=C1/C(=C/c2ccccc2)COc2ccc(O)cc21`: 101%. Regarding `COc1ccc(-c2cn(Cc3ccc4c(Br)cc(Br)c(O)c4n3)nn2)cc1`, the growth is 101%.

For the compound `COC(=O)c1c(C)nc(C)c2c1C(=O)C(Br)=C(NCCCCO)C2=O`, the growth is 78.7%. Next, `O=CN1N=C(c2cccc(Nc3ccncc3)c2)CC1c1ccc2c(c1)OCO2` (stereo not given): 98.5%; `CCCCCC(C)(O)C(C(=O)O)c1ccccc1` (stereo not given): 108%. On to `Cc1nc2cccc(NCc3ccc(C(=O)NO)cc3)c2c(=O)n1-c1ccccc1`, for which the growth is 86.3%.

Regarding `CC1(C)CC(=O)C2=C(C1)OC(C(=O)c1ccccc1)C2c1cccc(Oc2ccccc2)c1` (stereo not given), the growth is 71.9%. Next, `COc1cc(CNC(=O)CCCC/C=C/C(C)C)ccc1OCc1cn(-c2ccc(C(F)(F)F)cc2)nn1`: 94.8%. As for `C=CC(=O)Nc1ccc2ncnc(Nc3cccc(NS(=O)(=O)CCC)c3Cl)c2c1`, the figure is 93.3%. `Clc1nc(N2CCC[N+]3(CC2)CC[N+]2(CCCNCC2)CC3)nc(N2CCC[N+]3(CC2)CC[N+]2(CCCNCC2)CC3)n1` (stereo not given): the growth is 97.9%. Next, `C#Cc1cccc(Nc2nc(Cl)nc3cc(NC(=O)CCl)ccc23)c1`: -84% (active); `Cc1ccc2c(c1)CC(O)CC1C(=O)N(CCO)CC(=O)N21` (stereo not given): 104%; `CSc1nn2c(-c3cc4cc(Br)ccc4oc3=O)ccnc2c1C#N`: 102%. Next, `Cc1cc2nc(C(Cl)Cl)nc(-c3ccccc3)n2n1`: 28.5%. As for `COc1ccc(C(=O)/C=C/Nc2cc(-c3ccccc3)nn2-c2ccccc2)cc1`, the figure is 99.4%; as for `C=C(C[n+]1ccccc1)[C@@H]1CC[C@]2(C(=O)OC)CC[C@]3(C)[C@H](CC[C@@H]4[C@@]5(C)CCC(=O)C(C)(C)[C@@H]5CC[C@]43C)[C@@H]12`, 90.9%; as for `CSc1nc(N)c2c(n1)NC(c1ccccc1)C1CCc3ccccc3C1=N2` (stereo not given), 88.8%.

Turning to `CNC1=C([N+](=O)[O-])C(c2ccc(OC)cc2)C(C#N)=C(c2ccc[nH]2)O1` (stereo not given), the growth is 100%. As for `Clc1ccc(C2=Nn3c(nnc3-c3cc(Cl)cc(Cl)c3Cl)SC2)cc1`, the figure is -8.03% (active). Next, `CNC(=O)c1cc(Oc2ccc3nc(NC(=O)Nc4ccc(F)cc4F)sc3c2)ccn1`: 88.1%; `NCCNc1ccc([N+](=O)[O-])cc1`: 115%. Regarding `CC(=O)c1ccc(Nc2nccc(-c3ccc(Cl)cc3)n2)cc1`, the growth is 114%. Next, `N#CC1=C(N)Oc2c(ccc3ccccc23)C1c1cc2ccccc2n2nnnc12` (stereo not given): 46.9%; `O=C(CSc1nc(-c2ccccc2)cn1-c1ccc(Cl)cc1)c1ccc([N+](=O)[O-])cc1`: 99.6%. As for `Cc1ccc(S(=O)(=O)c2nc(-c3ccccc3)oc2S(C)=O)cc1` (stereo not given), the figure is 70.5%. As for `Nc1ncc(-c2ccc3ncnc(N4CCc5cc(F)c(Cl)cc54)c3c2)cn1`, the figure is 61.5%; as for `O=C1/C(=C/c2cccc(Br)c2)COc2ccc(O)c(O)c21`, -58.8% (active). As to `Cn1cc(-c2csc(-c3cn(CCO)c4ccc(F)cc34)n2)c2cccnc21`, the growth was 64.1%.

Turning to `O=C(CSc1nnc(-c2cc(-c3ccc(Cl)cc3)nc3ccccc23)n1-c1ccccc1)Nc1ccc(Cl)cc1`, the growth was 111%.

For `O=S(=O)(c1ccc(NCSc2nc3ccccc3s2)cc1)c1ccc(NCSc2nc3ccccc3s2)cc1`, the growth is 95.5%.

On to `CC(CN)[C@@H]1CC[C@]2(CO)CC[C@]3(C)[C@H](CC[C@@H]4[C@@]5(C)CCC(NCCO)C(C)(C)[C@@H]5CC[C@]43C)[C@@H]12` (stereo not given in full), for which the growth is -26.8% (active).

For `CCCC1Cc2cc(-n3nc(C)c4c3CC(C)(C)CC4=O)cc(NC3CCC(O)CC3)c2C(=O)N1` (stereo not given), the growth is 34.2%. As for `C#Cc1cccc(Nc2ncnc3ccc(-c4cnc(Cl)c(NS(C)(=O)=O)c4)cc23)c1`, the figure is -62.5% (active).
